Most compounds without a hit are left out; they make up all but 2% or so of the library.
TLR9-MyD88 block – TLR9-MyD88 interaction inhibition. Q9NR96+Q99836. CHO BLA complementation TLR9-MyD88, CCF4 FRET ratio. inhibition, % at 4.98 µM. 0.21% of 340,000 active. AID 504734;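 active means inhibition above the mean over all tested compounds plus 3 SD, cut at about 21% in these data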;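 further: 0% = DMSO only wells and 100% = clavulanate BLA inhibitor control wells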
TLR4-MyD88 BLA – inhibitors of human TLR4-MyD88 binding; HeLa CL3-4 TLR4/MyD88 BLA complementation, FRET ratio; O00206+Q99836; inhibition, % at 8.4 µM; 0.18% of 200,000 active; in the data active means inhibition above about 25%;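 further: 0% = vehicle and 100% = reference inhibitor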
Granule exo inh – lytic granule exocytosis inhibition. TALL-104 LAMP-1 surface exposure, flow cytometry; cells stimulated with thapsigargin and PMA. inhibition, % at 10 µM. AID 651702. 0.66% of 360,000 active;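 active means inhibition above about 55%, limit read from the data; inconclusive means no clear call, values can overlap the other calls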
NOD2-RIPK2 inh – inhibitors of human NOD2-RIPK2 interaction. 0.38% of 360,000 active. CHO BLA complementation NOD2-RIPK2, CCF4 ratio. inhibition, % at 4.98 µM; in the data active means inhibition above about 21%;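 further: 0% = vehicle only and 100% = reference blocker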
Target sequence (O43353 whole entry, looked up): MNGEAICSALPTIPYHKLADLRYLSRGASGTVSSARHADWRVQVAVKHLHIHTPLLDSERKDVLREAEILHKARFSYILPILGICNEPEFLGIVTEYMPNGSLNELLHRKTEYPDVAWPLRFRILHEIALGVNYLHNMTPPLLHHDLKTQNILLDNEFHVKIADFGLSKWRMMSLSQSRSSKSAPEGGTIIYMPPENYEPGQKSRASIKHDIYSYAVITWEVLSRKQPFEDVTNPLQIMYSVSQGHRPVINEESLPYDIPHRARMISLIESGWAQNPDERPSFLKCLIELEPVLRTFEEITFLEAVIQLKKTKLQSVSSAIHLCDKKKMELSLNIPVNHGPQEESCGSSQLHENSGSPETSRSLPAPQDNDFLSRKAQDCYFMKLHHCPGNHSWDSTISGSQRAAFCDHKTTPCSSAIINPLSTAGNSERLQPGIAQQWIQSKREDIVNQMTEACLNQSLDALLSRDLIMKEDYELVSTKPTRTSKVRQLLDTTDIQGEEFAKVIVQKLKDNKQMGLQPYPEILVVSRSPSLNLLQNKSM
ABHD5 PLIN5 PPI – blocks binding of human ABHD5 to perilipin-5; 0.78% of 360,000 active; Split G. princeps luciferase complementation, luminescence, 4 h; inhibition, % at 4 µM;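 active means inhibition above the mean inhibition across every tested compound plus 3 SD, cut at about 22% in these data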;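 further: 0% = DMSO only wells and the 100% control is not disclosed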
B2AR ag – human beta-2 adrenergic receptor agonism by FAP; AID 504454; Am2.2-beta2AR cells, FAP receptor internalization, flow cytometry; P07550; response, % (concentration not given with the values); 0.43% of 340,000 active;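 active means response above a set limit, near 3 SD of response in nonfluorescent compounds, cut at about 42% in these data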
Beta2AR ag CP1 – agonists of human beta-2 adrenergic receptor; shares compounds with B2AR ag; Am2.2-beta2AR cells, FAP surface receptor, flow cytometry; hits give low values; percent response (surface receptor), % at 10 µM; 25% of 1,100 active; AID 540358;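 active means surface receptor percent response at or below 58%, roughly 3 SD from nonfluorescent compounds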
B2AR FAP counter – fluorescence artifact in beta-2AR agonist FAP counterscreen. shares compounds with B2AR ag. Am2.2 cells, FAP fluorogen flow cytometry; hits give low values. calls only at 10 µM. 1,100 tested, under 10 active;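 active means percent response below a set limit in fluorescence channel 1 and below 50% in channel 8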
* = called active by the depositor; i = inactive; ? = inconclusive; nt = no result given.

SMILES | TLR9-MyD88 block | TLR4-MyD88 BLA | Granule exo inh | NOD2-RIPK2 inh | ABHD5 PLIN5 PPI | B2AR ag | Beta2AR ag CP1 | B2AR FAP counter
Cc1ccc(C(=O)N2CCN(c3ccc(NC(=O)c4ccc(Br)o4)cc3)CC2)cc1 | -1 | -4 | 1 | 2 | 11 | 12 | 120 | i
CCOC(=O)c1cccc(NC(=O)/C=C/c2cccc([N+](=O)[O-])c2)c1 | -6 | -16 | 4 | -1 | 4 | 2 | nt | nt
COc1ccc(CSc2ccc(-c3nc4ccccn4c3NCc3ccccc3)cc2OC)cc1 | -2 | nt | -7 | 2 | 2 | 75* | 63 | i
Cc1ccc(-c2nc(NC(=O)c3cc(C(C)(C)C)nn3C)sc2C)cc1Cl | 0 | nt | -1 | -3 | -8 | 10 | 97 | i
CC[C@@]1(C(=O)OC)N[C@H](CN(C)C(=O)Nc2ccc(OC)cc2)[C@@H]2C(=O)N(C)C(=O)[C@@H]21 | 0 | nt | -1 | -2 | 2 | 0 | nt | nt
Cc1cc(C)n2c(Br)c(CSc3nc4ccccc4s3)nc2n1 | -5 | 0 | -1 | 0 | -10 | 47* | 79 | i
COc1cc(NC(=O)c2ccc(N)nc2)cc(C(=O)Nc2cccc(C(F)(F)F)c2)c1 | 2 | nt | -11 | 2 | -3 | 43* | 67 | i
COc1ccc(OCC(O)CN(CCO)CC(O)Cn2ccc3ccccc32)cc1 (configuration not stated) | -13 | -16 | 22 | -10 | 20 | 4 | nt | nt
CCOC(=O)c1cnc(-n2nc(C)cc2C)nc1NC | 1 | 6 | -6 | 5 | 2 | -8 | 105 | i
COc1ccccc1CNC(=O)CN1CCN(c2ccc(C(C)=O)cc2)CC1 | 4 | nt | -9 | -2 | 6 | 54* | 118 | i
CCCCCCCCCCOC(=O)Cn1c(COc2ccc(Cl)cc2)[n+](C)c2ccccc21 | 7 | nt | 35 | 18 | 10 | 5 | nt | nt
Nc1[nH]c(C(=O)c2ccccc2)c(-c2ccccc2C(F)(F)F)c1C(=O)NCCc1c[nH]c2ccccc12 | nt | nt | 36 | -8 | -5 | nt | nt | nt
CCOC(=O)c1ccc(NC(=O)COc2ccc(S(=O)(=O)N3CCCC3)cc2)cc1 | 5 | -5 | 0 | 2 | 0 | 98* | 21* | i
CCc1noc(C)c1C(=O)NC1CCCc2c1cnn2-c1ccc(C(C)(C)C)cc1 (configuration not stated) | -7 | nt | -11 | 1 | -3 | 4 | nt | nt
CCOc1ccc(C(=O)C(CCC(CN(C)C)C(=O)c2ccc(OCC)cc2)CN(C)C)cc1 (configuration not stated) | 19 | 10 | 60* | 40* | 49* | 110* | 82 | i
CN(C)c1cccc(CNC(=O)c2ccc3sc([C@@H]4O[C@H](CO)[C@H](O)[C@H](O)[C@H]4O)nc3c2)c1 | nt | nt | -1 | -8 | -2 | nt | nt | nt
CCCCC(=O)N(C)c1c(CC)nc2c(OCC(=O)N3CCOCC3)cccn12 | nt | nt | -4 | -8 | 2 | nt | nt | nt
CCC(=O)N1CCc2cc(Br)cc(S(=O)(=O)CC(=O)OC)c21 | 0 | 0 | 0 | 6 | -1 | 9 | nt | nt
CCSc1nc2ccccc2n1C(=O)c1ccc(S(=O)(=O)N2CCCCC2)cc1 | 2 | -20 | -1 | 3 | 5 | 38 | nt | nt
COc1cc(C(C)=O)ccc1OCC(O)CNCC(O)c1ccccc1 (configuration not stated) | -12 | nt | 5 | -13 | -3 | -9 | 109 | i
COCCn1c(-c2ccc(-c3ccccc3Cl)o2)nc2c1c(=O)[nH]c(=O)n2CC(C)C | 2 | 10 | 4 | -3 | 1 | 5 | nt | nt
COc1ccc(NC(=O)C(c2ccnc3ccccc23)n2c(=O)c(-c3ccccc3)nc3ccccc32)cc1 (configuration not stated) | nt | nt | -5 | 2 | 0 | nt | nt | nt
CCOC(=O)c1sc(=S)n(-c2ccc(OC)cc2)c1C | nt | nt | -15 | -3 | 0 | -2 | nt | nt
COc1ccc(CN2C[C@@H](CO)O[C@@H](n3cnc4c(N(C)C)ncnc43)C2)cc1 | nt | nt | 5 | -4 | 2 | nt | nt | nt
OC(c1ccc(F)c(F)c1)c1nc(-c2ccoc2)cs1 (configuration not stated) | nt | nt | 0 | 4 | 20 | nt | nt | nt
SMILES | TLR9-MyD88 block | TLR4-MyD88 BLA | Granule exo inh | NOD2-RIPK2 inh | ABHD5 PLIN5 PPI | B2AR ag | Beta2AR ag CP1 | B2AR FAP counter
CN(C(=O)CSc1nc(-c2ccc(C(C)(C)C)cc2)c(C#N)c(=O)[nH]1)C1CCCCC1 | -1 | nt | -2 | 12 | 0 | 15 | 105 | i
N/C(=N\OC(=O)c1ccc2ccccc2c1)c1ccccc1Cl | 9 | nt | 1 | -2 | -5 | -7 | nt | nt
CCOC(=O)Nc1ccc(N2CCOCC2)c(S(=O)(=O)Nc2ccc(Cl)cc2)c1 | nt | nt | 1 | 0 | 1 | nt | nt | nt
Cc1cc(CN(C)C(=O)CC2C(=O)NCCN2Cc2ccc(-c3ccccc3)cc2)on1 (configuration not stated) | -8 | nt | 0 | -11 | 1 | 46* | 90 | i
Cn1nc(C2CC2)cc1NC(=O)C1(C)CCN1C(=O)c1ccccc1CCc1ccccc1 (configuration not stated) | nt | nt | 11 | 0 | 2 | nt | nt | nt
COC(=O)CS(=O)(=O)c1ccsc1C(=O)Nc1ccc(F)c(F)c1 | -11 | -8 | 3 | -14 | -7 | 47* | 101 | i
CC(C)CN(CC(C)C)S(=O)(=O)c1cc([N+](=O)[O-])ccc1N1CCCCCC1 | 4 | -4 | 10 | -4 | -2 | 52* | 64 | i
CC1=C(C(=O)Nc2ccc(C(=O)N3CCN(c4ccccc4F)CC3)cc2)SCCO1 | 6 | nt | 4 | -12 | -1 | 73* | 21* | i
COc1ccc(CC(=O)Nc2cccc(-c3nnc(-c4ccc(C)cc4)o3)c2)cc1OC | 2 | 9 | 88* | -3 | 1 | 50* | 107 | i
COC(=O)c1cc(NC(=O)Cn2c(=O)oc3ccccc32)cc(C(=O)OC)c1 | -5 | nt | -4 | -7 | 4 | 71* | 122 | i
COc1ccc(Nc2nnc(-c3ccc(C)cc3)c3ccccc23)cc1C(=O)N1CCCCC1 | 7 | 0 | -8 | -4 | 0 | 21 | nt | nt
COc1ccc(NS(=O)(=O)c2cc([N+](=O)[O-])ccc2N/N=C\c2c(C)[nH]c3ccccc23)cc1 | 6 | 10 | 33 | 9 | -2 | -578 | nt | nt
COc1ccc(CN2C(=O)C(CC(=O)NCc3ccco3)CC(C(=O)N(C(C)C)C(C)C)=C2C)cc1 (configuration not stated) | 0 | nt | 5 | 3 | -2 | nt | nt | nt
COc1cc2c(cc1OC)C(c1ccc(-c3cc(Cl)ccc3Cl)o1)=NCC2 | -8 | -2 | 6 | -9 | 6 | 15 | 120 | i
CCCc1ccc(OCc2nc(-c3ccc(NC(=O)c4ccco4)cc3)no2)cc1 | 0 | 7 | 0 | -7 | -3 | 27 | 42* | i
CSCCC(C(=O)NC(C)(C)C)n1c(-c2cccc(NC(C)=O)c2)nc2ccccc21 (configuration not stated) | nt | nt | 0 | -7 | 5 | nt | nt | nt
CN(C)c1ccc(-c2nnn(CC(=O)Nc3ccccc3N3CCOCC3)n2)cc1 | 3 | 7 | 0 | 5 | 0 | -14 | 105 | i

Screens from PubChem BioAssay.
